Measurements as given in PubChem BioAssay (EPA / NIEHS).
The source made the active and inactive calls. The calls were made as follows: active = hit-call score of the fitted dose curve at least 0.9, where 1 is the maximum; inactive = score below 0.9.

Tests used:
[1] = target: Transcription factor E2F1 (Homo sapiens) (UniProt Q01094); test: ATG_E2F_CIS: Attagene CIS-FACTORIAL HepG2 Assay for human E2F Transcription Factor 1 (AID 2282935); conditions: HepG2 Attagene cis-reporter, E2F reporter RNA transcripts; actives raise or lower the signal
Transcription factor E2F1 (Homo sapiens), sequence (Q01094 whole entry, looked up): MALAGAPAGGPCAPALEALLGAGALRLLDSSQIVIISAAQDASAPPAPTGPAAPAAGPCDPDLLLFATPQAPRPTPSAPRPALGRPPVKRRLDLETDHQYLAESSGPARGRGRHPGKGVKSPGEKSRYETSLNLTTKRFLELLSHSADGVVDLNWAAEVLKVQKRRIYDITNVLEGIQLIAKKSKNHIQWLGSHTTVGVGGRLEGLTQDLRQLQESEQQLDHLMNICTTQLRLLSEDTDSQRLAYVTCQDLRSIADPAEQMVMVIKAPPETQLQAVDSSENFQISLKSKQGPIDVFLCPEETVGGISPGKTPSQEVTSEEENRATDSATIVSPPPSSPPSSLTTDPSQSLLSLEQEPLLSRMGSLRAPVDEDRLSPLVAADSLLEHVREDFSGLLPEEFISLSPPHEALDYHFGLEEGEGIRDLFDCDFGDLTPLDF
In short: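 Cis-element reporter mRNA induction in transiently transfected HepG2, 24 h exposure. Activity fitted in both directions relative to DMSO negative control.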

[2] = ATG_E_Box_CIS: Attagene CIS-FACTORIAL HepG2 Assay for human Enhancer Box (E-box) (AID 2282936); conditions: HepG2 E-box cis-reporter transcription, actives raise or lower the signal
In short: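 Cells: HepG2 (human liver), transient MRTU transfection. Exposure 24 h. RNA → oligo(dT) RT → PCR → 6-FAM label → HpaI → CE. Activity fitted both directions relative to DMSO.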

[3] = ATG_M_61_CIS: Attagene CIS-FACTORIAL HepG2 Assay for M61 Transcription Factor (Internal Marker) (AID 2282937); conditions: HepG2 Attagene CIS-FACTORIAL M61 internal marker reporter; actives raise or lower the signal
In short: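 Readout: fluorescent reporter mRNA fragments resolved by capillary electrophoresis after RT-PCR. Transiently transfected human HepG2 cells carried MRTU constructs reporting endogenous TF activity; 24 h chemical exposure; gain or loss of signal fitted relative to DMSO.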

[4] = ATG_EGR_CIS: Attagene CIS-FACTORIAL HepG2 Assay for human Early Growth Response 1 (EGR1) (AID 2282938); conditions: HepG2 Attagene CIS-FACTORIAL EGR reporter mRNA; actives raise or lower the signal
In short: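 Read-out: fluorescent reporter-mRNA fragments resolved by capillary electrophoresis after RT-PCR, 24 h post-dose in transiently transfected HepG2. Endogenous transcription-factor activity reported via cis-element-regulated reporter units; gain or loss fitted relative to DMSO.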

[5] = ATG_M_19_CIS: Attagene CIS-FACTORIAL HepG2 Assay for M19 Transcription Factor (Internal Marker) (AID 2282939); conditions: HepG2 Attagene CIS-FACTORIAL M19 internal marker reporter; actives raise or lower the signal
In short: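 HepG2 cells transiently transfected with cis-regulated multiplexed reporter units, dosed 24 h. Reporter mRNA quantified by RT-PCR and capillary electrophoresis; internal background marker fitted bidirectionally versus DMSO.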

[6] = ATG_ERE_CIS: Attagene CIS-FACTORIAL HepG2 Assay for Estrogen Response Element (ERE) (AID 2282940); conditions: HepG2 ERE cis-reporter, Attagene RNA transcript; actives raise or lower the signal
In short: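 HepG2 cells transiently transfected with multiplexed cis-element reporter units, measuring endogenous transcription factor activity; ERE reporter mRNA quantified after 24 h exposure by RT-PCR, fluorescent labelling, HpaI digestion and capillary electrophoresis. Bidirectional change versus DMSO.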

[7] = ATG_Ets_CIS: Attagene CIS-FACTORIAL HepG2 Assay for human Erythroblast Transformation Specific (ETS) (AID 2282941); conditions: HepG2 ETS cis-reporter transcription, actives raise or lower the signal
In short: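 HepG2 cells transiently transfected with cis-promoter reporter transcription units were dosed for 24 h; reporter mRNA was measured by RT-PCR, 6-FAM primer extension, HpaI digestion and capillary electrophoresis, with bidirectional fitting against DMSO baseline.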

[8] = ATG_FoxO_CIS: Attagene CIS-FACTORIAL HepG2 Assay for human Forkhead box O (FoxO) (AID 2282943); conditions: HepG2 Attagene cis-reporter, FoxO element, mRNA; actives raise or lower the signal
In short: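 Endogenous transcription factor activity read from multiplexed cis-promoter reporter transcripts in transiently transfected HepG2, 24 h after dosing. Reporter RNA measured via RT-PCR plus capillary electrophoresis of FAM-labeled products; gain or loss relative to DMSO.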

[9] = ATG_GATA_CIS: Attagene CIS-FACTORIAL HepG2 Assay for human GATA Binding Protein (AID 2282944); conditions: HepG2 GATA cis-element reporter, Attagene multiplex mRNA; actives raise or lower the signal
In short: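 HepG2 cells transiently transfected with multiplexed cis-element reporter units measure endogenous GATA activity; after 24 h compound exposure, reporter mRNA quantified by RT-PCR and capillary electrophoresis. Changes fitted in both directions vs DMSO.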

[10] = ATG_GLI_CIS: Attagene CIS-FACTORIAL HepG2 Assay for human Zinc Finger Protein GLI1 (AID 2282945); conditions: HepG2, Attagene cis-factorial reporter mRNA, GLI element; actives raise or lower the signal
In short: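 Bidirectional curve fits relative to DMSO, using reporter mRNA levels from RT-PCR plus capillary electrophoresis. Cells were HepG2 transiently carrying cis-regulated reporter constructs, harvested 24 h after dosing.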

[11] = ATG_GRE_CIS: Attagene CIS-FACTORIAL HepG2 Assay for human Glucocorticoid Response Elements (GRE) (AID 2282947); conditions: HepG2 GRE cis-reporter, Attagene multiplex mRNA; actives raise or lower the signal
In short: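 Transient MRTU transfection of human HepG2 liver cells; cis-regulated reporters report endogenous factors. 24 h dosing → RNA isolation → RT-PCR → 6-FAM primer extension → HpaI cut → CE fragment analysis. Bidirectional fit, DMSO negative control.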

[12] = ATG_ISRE_CIS: Attagene CIS-FACTORIAL HepG2 Assay for human Interferon Regulatory Factor 1 (IRF1) binding to an Interferon-Stimulated Response Element (ISRE) (AID 2282948); conditions: HepG2 ISRE cis-reporter (Attagene), mRNA transcription readout; actives raise or lower the signal
In short: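 HepG2 cells transiently transfected with multiplexed cis-promoter reporter units; after 24 h compound exposure, reporter mRNA quantified by RT-PCR, FAM labelling, HpaI digestion and capillary electrophoresis. Bidirectional fit versus DMSO baseline.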

[13] = ATG_M_32_CIS: Attagene CIS-FACTORIAL HepG2 Assay for M32 Transcription Factor (Internal Marker) (AID 2282949); conditions: HepG2 Attagene cis-factorial M32 reporter, mRNA; actives raise or lower the signal;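 also: background control marker of the multiplexed CIS panel rather than a real target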
In short: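 Fluorescent capillary electrophoresis peaks of HpaI-digested, FAM-labelled RT-PCR reporter products give the signal. Source: transiently transfected human liver HepG2 cells, 24 h after chemical dosing; bidirectional fitting against DMSO.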

[14] = target: Hypoxia-inducible factor 1-alpha (Homo sapiens) (UniProt Q16665); test: ATG_HIF1a_CIS: Attagene CIS-FACTORIAL HepG2 Assay for human Hypoxia Inducible Factor 1 (HIF1A) (AID 2282951); conditions: HepG2 Attagene cis-factorial HIF1a reporter transcription; actives raise or lower the signal
Hypoxia-inducible factor 1-alpha (Homo sapiens), sequence (Q16665 whole entry, looked up): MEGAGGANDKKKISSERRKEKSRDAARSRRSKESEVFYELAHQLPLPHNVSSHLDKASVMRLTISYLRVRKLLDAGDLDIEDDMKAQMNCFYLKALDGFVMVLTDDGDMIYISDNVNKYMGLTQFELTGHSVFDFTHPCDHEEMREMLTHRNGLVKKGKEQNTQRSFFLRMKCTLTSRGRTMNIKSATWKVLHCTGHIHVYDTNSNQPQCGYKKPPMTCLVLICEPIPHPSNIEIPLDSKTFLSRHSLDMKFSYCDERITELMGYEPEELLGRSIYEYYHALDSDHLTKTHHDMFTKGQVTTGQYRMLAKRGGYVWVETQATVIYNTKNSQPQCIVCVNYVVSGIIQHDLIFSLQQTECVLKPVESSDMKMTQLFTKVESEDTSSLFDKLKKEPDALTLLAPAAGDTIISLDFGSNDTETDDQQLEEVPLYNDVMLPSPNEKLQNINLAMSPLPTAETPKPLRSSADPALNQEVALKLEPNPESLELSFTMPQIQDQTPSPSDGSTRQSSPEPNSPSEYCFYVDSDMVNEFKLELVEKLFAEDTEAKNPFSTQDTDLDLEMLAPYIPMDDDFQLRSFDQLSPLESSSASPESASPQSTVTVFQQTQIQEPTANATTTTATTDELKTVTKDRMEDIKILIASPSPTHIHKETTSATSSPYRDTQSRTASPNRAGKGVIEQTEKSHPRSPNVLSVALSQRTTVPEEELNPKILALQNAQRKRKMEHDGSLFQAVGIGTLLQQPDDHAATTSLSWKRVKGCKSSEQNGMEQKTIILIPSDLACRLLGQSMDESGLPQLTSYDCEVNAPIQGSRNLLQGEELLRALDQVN
In short: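 RT-PCR/capillary electrophoresis fluorescence readout of reporter transcripts from endogenous-TF-driven cis elements in transfected HepG2 cells, 24 h exposure; activity fitted in both directions against DMSO controls.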

[15] = target: Hepatocyte nuclear factor 6 (Homo sapiens) (UniProt Q9UBC0); test: ATG_HNF6_CIS: Attagene CIS-FACTORIAL HepG2 Assay for human Hepatocyte Nuclear Factor 6 (HNF6) (AID 2282952); conditions: HepG2 Attagene cis-factorial HNF6 reporter transcription; actives raise or lower the signal
Hepatocyte nuclear factor 6 (Homo sapiens), sequence (Q9UBC0 whole entry, looked up): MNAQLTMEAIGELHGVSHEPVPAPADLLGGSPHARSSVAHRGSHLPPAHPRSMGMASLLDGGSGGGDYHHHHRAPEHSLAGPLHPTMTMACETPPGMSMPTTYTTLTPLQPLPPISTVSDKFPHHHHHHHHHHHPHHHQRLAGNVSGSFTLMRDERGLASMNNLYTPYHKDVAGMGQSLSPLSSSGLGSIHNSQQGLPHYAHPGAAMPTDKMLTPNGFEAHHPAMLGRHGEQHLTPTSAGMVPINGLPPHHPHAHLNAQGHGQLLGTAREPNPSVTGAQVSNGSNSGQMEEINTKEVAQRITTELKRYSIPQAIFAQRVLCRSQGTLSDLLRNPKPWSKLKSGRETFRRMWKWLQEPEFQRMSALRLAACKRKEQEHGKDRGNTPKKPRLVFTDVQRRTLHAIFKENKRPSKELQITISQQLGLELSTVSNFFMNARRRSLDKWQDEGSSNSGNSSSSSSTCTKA
In short: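 HepG2, transient MRTU transfection (cis promoters); 24 h chemical exposure; total RNA → oligo(dT) RT → PCR → 6-FAM labelling → HpaI cut → CE; bidirectional fit vs DMSO.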

[16] = target: Heat shock factor protein 1 (Homo sapiens) (UniProt Q00613); test: ATG_HSE_CIS: Attagene CIS-FACTORIAL HepG2 Assay for human Heat Shock Transcription Factor 1 (HSE) (AID 2282953); conditions: HepG2 HSE cis-reporter, Attagene RNA transcription; actives raise or lower the signal
Heat shock factor protein 1 (Homo sapiens), sequence (Q00613 whole entry, looked up): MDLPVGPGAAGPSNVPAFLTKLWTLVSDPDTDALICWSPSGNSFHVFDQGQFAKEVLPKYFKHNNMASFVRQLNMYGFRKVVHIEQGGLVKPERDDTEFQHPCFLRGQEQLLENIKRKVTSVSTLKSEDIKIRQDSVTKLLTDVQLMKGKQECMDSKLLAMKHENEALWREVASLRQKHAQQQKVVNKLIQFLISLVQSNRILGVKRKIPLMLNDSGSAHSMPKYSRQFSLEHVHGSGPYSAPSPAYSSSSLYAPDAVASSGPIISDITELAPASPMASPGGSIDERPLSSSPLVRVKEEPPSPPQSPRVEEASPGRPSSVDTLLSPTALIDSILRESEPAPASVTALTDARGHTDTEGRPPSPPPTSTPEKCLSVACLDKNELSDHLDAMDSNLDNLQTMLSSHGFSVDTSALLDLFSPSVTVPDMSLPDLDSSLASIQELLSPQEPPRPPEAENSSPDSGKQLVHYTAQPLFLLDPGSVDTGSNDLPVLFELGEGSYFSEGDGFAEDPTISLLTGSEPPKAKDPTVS
In short: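 HepG2 cells transfected with cis-promoter reporter units sensing endogenous transcription factor activity; reporter mRNA quantified 24 h post-dose by RT-PCR and capillary electrophoresis of 6-FAM-labelled products. Bidirectional fitting against DMSO.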

[17] = ATG_MRE_CIS: Attagene CIS-FACTORIAL HepG2 Assay for human Metal Responsive Element (MRE) (AID 2282954); conditions: HepG2 MRE cis-reporter transcription, Attagene multiplex; actives raise or lower the signal
In short: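 Transient MRTU transfection of HepG2 (FuGene 6); 24 h dosing; total RNA → oligo(dT) RT, PCR, 6-FAM primer extension, HpaI cut, CE. Bidirectional fit vs DMSO.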

[18] = target: Hepatocyte nuclear factor 3-beta (Homo sapiens) (UniProt Q9Y261); test: ATG_FoxA2_CIS: Attagene CIS-FACTORIAL HepG2 Assay for human Forkhead box A2 (FOXA2) (AID 2282942); conditions: HepG2 cis-reporter transcription factor activity, 24 h; actives raise or lower the signal
Hepatocyte nuclear factor 3-beta (Homo sapiens), sequence (Q9Y261 whole entry, looked up): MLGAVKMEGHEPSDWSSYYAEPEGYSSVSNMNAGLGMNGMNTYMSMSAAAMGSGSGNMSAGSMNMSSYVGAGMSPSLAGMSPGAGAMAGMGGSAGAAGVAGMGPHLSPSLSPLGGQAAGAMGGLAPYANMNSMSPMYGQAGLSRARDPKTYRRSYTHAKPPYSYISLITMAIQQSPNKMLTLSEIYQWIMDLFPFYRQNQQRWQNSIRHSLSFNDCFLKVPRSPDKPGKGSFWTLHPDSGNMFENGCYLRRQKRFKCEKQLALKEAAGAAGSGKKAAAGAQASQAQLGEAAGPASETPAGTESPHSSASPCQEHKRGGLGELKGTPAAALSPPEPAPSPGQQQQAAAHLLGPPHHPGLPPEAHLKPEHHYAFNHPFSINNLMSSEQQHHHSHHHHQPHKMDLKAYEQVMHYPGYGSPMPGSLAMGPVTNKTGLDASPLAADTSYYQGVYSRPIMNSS
In short: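 Readout: fluorescent reporter transcripts resolved by capillary electrophoresis after RT-PCR. Transiently transfected HepG2, 24 h compound exposure, endogenous TF activity at cis promoter elements. Gain or loss of signal fitted relative to DMSO.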

[19] = target: Bile acid receptor (Homo sapiens) (UniProt Q96RI1); test: ATG_IR1_CIS: Attagene CIS-FACTORIAL HepG2 Assay for human Nuclear Receptor Subfamily 1 Group H Member 4 (NR1H4), IR1 submotif (AID 2282946); conditions: IR1 reporter transcription, actives raise or lower the signal
Bile acid receptor (Homo sapiens), sequence (Q96RI1 whole entry, looked up, the tested form may be a part): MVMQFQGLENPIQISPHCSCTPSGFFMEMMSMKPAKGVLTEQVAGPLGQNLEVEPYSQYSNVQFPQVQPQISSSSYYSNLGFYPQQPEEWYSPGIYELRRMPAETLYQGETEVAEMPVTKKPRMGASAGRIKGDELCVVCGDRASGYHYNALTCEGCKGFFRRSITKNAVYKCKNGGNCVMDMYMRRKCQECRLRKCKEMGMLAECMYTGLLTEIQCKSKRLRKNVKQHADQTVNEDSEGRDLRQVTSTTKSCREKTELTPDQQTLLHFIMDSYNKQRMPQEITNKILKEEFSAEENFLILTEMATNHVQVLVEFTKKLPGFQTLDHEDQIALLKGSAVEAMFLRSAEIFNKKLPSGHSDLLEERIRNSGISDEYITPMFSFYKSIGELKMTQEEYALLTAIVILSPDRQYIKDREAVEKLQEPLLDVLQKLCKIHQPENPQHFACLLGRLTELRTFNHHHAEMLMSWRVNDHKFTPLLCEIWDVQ
In short: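 Cells (human HepG2) carry transiently transfected cis-promoter reporter transcription units. Compounds are incubated 24 h, total RNA is reverse-transcribed and amplified, and labelled fragments are resolved by capillary electrophoresis. Curves use DMSO as baseline.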

[20] = ATG_M_06_CIS: Attagene CIS-FACTORIAL HepG2 Assay for M06 Transcription Factor (Internal Marker) (AID 2282950); conditions: HepG2 Attagene CIS-FACTORIAL M06 internal marker reporter; actives raise or lower the signal
In short: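 Internal background marker within multiplexed cis-reporter HepG2 system. Cells transiently transfected, dosed 24 h; reporter mRNA measured by RT-PCR, HpaI digestion and capillary electrophoresis. Bidirectional fit relative to DMSO.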

Measured: AC50

CCCCCCCCSCc1cc(C)c(O)c(CSCCCCCCCC)c1
not listed: [18] | [19] | [20]
inactive: all other assays above

Brc1cc(Br)cc(Br)c1
not listed: [7] | [16]
inactive: all other assays above

O=C1OCc2ccccc21
not listed: [7]
inactive: all other assays above

O=C(O)C1=NN(c2ccc(S(=O)(=O)O)cc2)C(=O)C1
not listed: [14] | [18] | [19]
inactive: all other assays above

CN(C)CCC=C1c2ccccc2CCc2ccccc21
active: [4] 41 µM | [12] 21.5 µM
not listed: [7] | [14] | [17]
inactive: all other assays above

CC=CC(=O)C1=C(C)C=CCC1(C)C
not listed: [7] | [14]
inactive: all other assays above

CC(=O)c1ccc(C)cc1
not listed: [7] | [14] | [16] | [19]
inactive: all other assays above

O=S1(=O)CC(Cl)(Cl)C(Cl)(Cl)C1
active: [2] 2.8 µM | [4] 6.17 µM | [19] 5.49 µM | [12] 1.37 µM | [17] 6.29 µM
not listed: [9] | [14] | [18] | [20]
inactive: all other assays above

CCCCC/C=C\C=C\C(=O)OCC
active: [4] 58.3 µM | [18] 71.5 µM | [10] 64 µM | [12] 56.3 µM | [14] 78.5 µM | [16] 46.7 µM | [17] 55.1 µM
not listed: [7] | [19]
inactive: all other assays above

CCCO
not listed: [7] | [17] | [19]
inactive: all other assays above

CC(C)CCOC(=O)CC(C)C
not listed: [9] | [17] | [18] | [19]
inactive: all other assays above

COc1ccc(OC)cc1
not listed: [7] | [14] | [19]
inactive: all other assays above

CCCCCCCCOC(=O)c1ccc(O)cc1
active: [6] 5.12 µM
not listed: [13] | [14] | [15] | [17] | [18] | [19]
inactive: all other assays above

CC1=CCC(=C(C)C)CC1
active: [6] 60 µM
not listed: [7] | [11] | [19]
inactive: all other assays above

C=CC(C)CCCC(C)(C)O (configuration not stated)
not listed: [11] | [16] | [18] | [19]
inactive: all other assays above

CCCCCCCCCCOC(=O)c1ccccc1C(=O)OCCCCCCCC
not listed: [18] | [19] | [20]
inactive: all other assays above

CCCC1CCC(=O)CC1
not listed: [7] | [16] | [19]
inactive: all other assays above
